The list is not random: actives were taken first. Their share in the collection is about 4.1%.
ssDAF-12 act: S. stercoralis DAF-12 activation, primary screen; HEK293 ssDAF-12/GRIP1 lit1-tk-luc reporter, luminescence; % of 3 µM dafachronic acid response; activation, % at 6.8 µM; actives 1% (n = 370,000); AID 652126;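 active = activation above the mean over all tested compounds plus 3 SD, cut at about 0.9% in these data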;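 note: 0% = DMSO-only wells and 100% = 3 µM delta7-dafachronic acid wells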
DAX1 inh-1: inhibits human nuclear receptor DAX1. P51843. HEK293 Gal4-DAX1 luciferase reporter, luminescence. inhibition, % at 6.75 µM. actives 0.99% (n = 340,000). AID 504766;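 active = inhibition above the mean over all tested compounds plus 3 SD, cut at about 4.2% in these data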;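 note: 0% = DAX1-transfected cells with DMSO and 100% = empty-vector control cells with DMSO; inhibition shows as a rise in luminescence from relieved DAX1 repression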
Target sequence (P51843 207-470 limits assumed): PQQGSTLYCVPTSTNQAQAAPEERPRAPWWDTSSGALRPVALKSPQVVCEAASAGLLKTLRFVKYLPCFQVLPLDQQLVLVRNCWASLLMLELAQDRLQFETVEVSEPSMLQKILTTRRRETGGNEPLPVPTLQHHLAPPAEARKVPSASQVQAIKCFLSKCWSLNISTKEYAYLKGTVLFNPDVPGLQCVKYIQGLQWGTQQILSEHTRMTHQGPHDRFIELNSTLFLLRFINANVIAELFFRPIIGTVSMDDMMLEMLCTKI
hcDAF-12 act: activates DAF-12 receptor from parasite H. contortus; HEK293 hcDAF-12 lit1-tk-luc reporter, luminescence; 0% DMSO, 100% Δ7-dafachronic acid; activation, % at 6.8 µM; actives 1.4% (n = 370,000); AID 652067;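 active = activation above the mean of all tested compounds plus 3 SD, cut at about 5.5% in these data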;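 note: 100% = response to 3 µM Δ7-dafachronic acid high control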
DAX1 inh-2: DAX1 (NR0B1) inhibition, primary screen; AID 652010; actives 1.1% (n = 370,000); HEK293T StAR-luciferase reporter, SF-1/DAX-1 repression relief; inhibition, % at 6.8 µM;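 active = inhibition above the mean over all tested compounds plus 3 SD, cut at about 3.6% in these data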;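 note: 0% = DAX-1 cells with DMSO and 100% = cells lacking DAX-1 with DMSO; higher inhibition means more luminescence from relief of DAX-1 repression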
hgDAF-12 ag: agonists of H. glycines DAF-12 nuclear receptor; HEK293 GAL4-hgDAF12 UAS-luciferase reporter, agonist luminescence; normalized to butyrate control; activation, % at 6.8 µM; actives 1.8% (n = 370,000);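 active = activation above a cutoff set at the mean of all screened compounds plus 3 SD, cut at about 10% in these data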;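 note: 0% = DMSO wells and 100% = sodium butyrate wells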
DAX1 inh confirm: NR0B1 (human) inhibition, confirmation. HEK293T StAR-promoter luciferase reporter, SF-1/DAX-1 repression. AID 652134. actives 87% (n = 2,400). shares compounds with DAX1 inh-2. inhibition, % at 6.8 µM;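 active = inhibition above the average of every tested compound plus 3 SD, cut at about 3.8% in these data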;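 note: 0% = DAX-1 cells with DMSO and 100% = no DAX-1 control cells with DMSO; active compounds raise luminescence by relieving repression of the StAR reporter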
SF1 AF2mut Luc: nonselective inhibitor or artifact in SF-1 mutant DAX1 counter-screen. inhibition, % at 6.8 µM. HEK293 StAR-luciferase, SF-1 AF2 mutant, luminescence. shares compounds with DAX1 inh-2. actives 78% (n = 2,400);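 active = inhibition above the mean of all tested compounds plus 3 SD, cut at about 3% in these data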;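 note: 0% = DAX-1 transfected cells with DMSO and 100% = cells without DAX-1 with DMSO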
An asterisk follows results filed as active; / = no result shown.

SMILES | ssDAF-12 act | DAX1 inh-1 | hcDAF-12 act | DAX1 inh-2 | hgDAF-12 ag | DAX1 inh confirm | SF1 AF2mut Luc
S=C(Nc1nc2c(s1)CCCC2)NC1CC1 | 0 | 1 | 3 | 5.3* | 10 | 6.4* | 4.3*
CCCn1cnc2cc(NCc3ccccn3)ccc21 | 0 | 2 | 2 | 5.0* | 10 | 3.8* | 2
O=C(c1ccc(C#Cc2ccccc2)cc1)N1CCC(O)CC1 | 0 | / | 4 | 4.9* | 11* | 7.2* | 4.1*
O=C(OCCn1c(=S)sc2ccccc21)c1ccccc1 | 0 | 3 | 2 | 6.7* | 7 | 9.1* | 7.1*
O=C(CCc1ccccc1)N[C@H]1[C@H](OC(=O)c2cnccn2)CCC[C@]12C(=O)N(Cc1ccccc1)c1ccccc12 | -1 | / | 0 | 0 | -1 | / | /
O=C(Nc1nc(-c2ccc(Cl)s2)cs1)c1cccs1 | -1 | -1 | 2 | 0 | 10 | / | /
Cc1nn(-c2ccccc2)c(C)c1C(=O)OCC(=O)Nc1ccccc1F | 0 | 1 | 2 | 7.4* | 10 | 7.0* | 3.6*
COc1ccccc1Cc1c(-c2ccc(Cl)cc2)nc2ccc(Br)cn12 | 0 | / | 1 | 5.5* | 4 | 6.3* | 4.3*
C=CCCC1CN(Cc2ccc(OC)cc2)S(=O)(=O)c2c(cccc2N2CCCC2)O1 (stereo not drawn) | -1 | / | -1 | -2 | -3 | / | /
CCCCc1nnc(NC(=O)C2=COCCO2)s1 | 1.0* | 1 | 5 | 7.3* | 8 | 7.3* | 5.6*
Cc1c(C(=O)NCc2cccc([N+](=O)[O-])c2)sc(=O)n1Cc1ccccc1F | -2 | / | -2 | -1 | 0 | / | /
Cc1cc(C)c(NC(=O)Nc2ccc3c(c2)OCO3)c(C)c1 | 0 | 2 | 2 | 4.7* | 4 | 2 | 3.4*
Cc1ccc(-c2c(NC(=O)c3ccccc3)nc3ncccn23)cc1 | -1 | / | 1 | 0 | 2 | / | /
Nn1c(SCC(=O)NC2CCCCC2)nnc1-c1cc(-c2ccc(Cl)cc2)n[nH]1 | 0 | / | -1 | -1 | 4 | / | /
COc1cc(/C=C2/SC(=S)NC2=O)ccc1OS(=O)(=O)c1ccc(C)cc1 | / | -1 | / | / | / | / | /
Cc1ccc(CNC(=O)NCc2ccccc2)cc1 | -1 | 1 | 0 | 0 | 1 | / | /
CCOC(=O)C1C[C@@H](O)C=CC1=O (stereo partly drawn) | -1 | / | -1 | / | 2 | / | /
CCOC(=O)[C@]12CCCC=C1N(Cc1ccc3c(c1)OCO3)C(=O)[C@H](CC(=O)NCc1cccc3ccccc13)C2 | -1 | / | -1 | 6.2* | 3 | 0 | 2
COc1ccc(C2C(C(=O)Nc3ccc(Cl)cc3)CCC(=O)N2c2ccc(OC)cc2)cc1 (stereo not drawn) | -2 | / | -3 | -1 | -4 | / | /
CC(C)Cn1nc(NC(=O)c2ccco2)c2cc3ccccc3nc21 | -2 | -1 | -2 | 0 | 2 | / | /
Cc1ccc(NC(=O)CSc2ccc(S(=O)(=O)N3CCCC3)cn2)cc1F | -1 | 1 | -1 | 5.9* | -2 | -5 | 0
C=CCO[C@H]1CN(C(=O)OC)[C@@H]2C[C@H]1Oc1ccccc12 | -1 | / | 1 | 1 | 2 | / | /
O=C(CSc1nnc(-c2ccccn2)o1)Nc1ccccc1F | 0 | 1 | 5 | 14* | 12* | 15* | 6.3*
Cc1ccc(NC(=S)NNC(=O)Nc2ccccc2)cc1 | 1.4* | 2 | 3 | 5.7* | 12* | 5.6* | 3
O=C1CCC(=O)N1c1ccc(S(=O)(=O)Nc2ccc(Br)cc2)cc1 | -1 | -1 | -1 | 0 | -2 | / | /
COc1ccc(C(=O)NCC2CCN(C(=O)C(=O)c3cccs3)CC2)cc1 | -1 | / | -2 | 0 | 3 | / | /
Cc1ccc(CNC(=O)Nc2ccc(Cl)cc2)cc1 | 0 | 1 | 1 | 5.2* | 3 | 1 | 0
Clc1ccc(-c2nc3ccc(Br)cn3c2Cc2ccsc2)cc1 | 1 | / | 2 | 5.2* | 8 | 5.2* | 2
CC(CCC(=O)Nc1nncs1)C(=O)O (stereo not drawn) | -1 | 3 | 1 | 0 | 0 | / | /
COc1ccc(-c2coc3cc(O)ccc3c2=O)cc1O | 0 | 4 | 1 | 5.0* | 13* | 6.5* | 3.3*

Assay outcomes as filed in PubChem BioAssay.
